A short description of assay [1]: small molecules captured by biotinylated probe aFSTL3 – biochemical, small-molecule microarray, fluorescence 635/667, stem cell growth factor project, primary screen (AID 1064).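 Also: measures binding of the biotinylated anti-FSTL3 antibody to printed compounds.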 The note with it: higher = more signal.
Assay [2] can be described thus: binders from COS7 lysate, DM2A8 probe, primary screen, torsin A project, cell lysate, small-molecule microarray, fluorescence 635/667 (AID 1065). The note with it: higher = more signal, COS7 lysate expressing mutant human TOR1A.
Assay [3] in a line: small molecules captured by biotinylated probe aFGF2 – biochemical, small-molecule microarray, fluorescence 635/667, stem cell growth factor project, primary screen (AID 1067).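 Also: measures binding of biotinylated aFGF2 protein to printed compounds on slides; z-score merges feature fluorescence and signal-to-noise across triplicate slides.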 The note with it: higher = more signal.
The nature of assay [4]: small molecules captured by biotinylated probe aFGF10 – biochemical, small-molecule microarray, fluorescence 635/667, stem cell growth factor project, primary screen (AID 1071).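 Also: score merges 667 nm spot intensity and signal to noise from triplicate slides.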 The note with it: higher = more signal.
Assay [5] has as its target Neurogenic locus notch homolog protein 2 (Homo sapiens) (UniProt Q04721). Description: small molecules binding Notch2 protein – biochemical, small-molecule microarray, 635 nm fluorescence, stem cell growth factors, primary screen (AID 1073). The note with it: higher = more signal.
For assay [6], the target named is Pro-neuregulin-1, membrane-bound isoform (Homo sapiens) (UniProt Q02297). Description: small molecules binding neuregulin-1 protein – biochemical, small-molecule microarray, fluorescence 635/667, psychiatric disease protein project, primary screen (AID 1075).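 Also: score combines 667 nm spot fluorescence with signal to noise.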 The note with it: NRG1 binding, 635 nm fluorescence, higher = more signal.
Assay [7] concerns Neuregulin-1 EGF-like domain. Description: small molecules binding NRG1 EGF domain – biochemical, small-molecule microarray, 635 nm fluorescence, primary screen (AID 1081).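 Also: binding of the protein to compounds printed on small-molecule microarray slides.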 The note with it: higher = more signal.
Assay [8] in a line: FRG1 expression reporter modulators in myotubes – cell-based, C2C12 myotubes, firefly/Renilla luciferase, luminescence, FRG1 inhibition for FSHD, primary screen (AID 1084). The note with it: FRG1 promoter luciferase, higher = more signal, called active from +8 up or from −8 down.
Assay [9] is described as follows: small molecules captured by biotinylated probe aFST – biochemical, small-molecule microarray, fluorescence 635/667, stem cell growth factor project, primary screen (AID 1086).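 Also: score merges 667 nm fluorescence with signal-to-noise of each printed compound spot.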 The note with it: higher = more signal.
Assay [10] can be described thus: binders of probe aHhip on microarray, primary screen, stem cell growth factor project, biochemical, small-molecule microarray, fluorescence 635/667 (AID 1087).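 Also: score merges spot fluorescence at 667nm with spot signal to noise ratio.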 The note with it: higher = more signal.
The subject of assay [11] is PRMT1 (protein arginine N-methyltransferase 1). Description: small molecules binding arginine methyltransferase PRMT1 – biochemical, small-molecule microarray, 635 nm fluorescence, primary screen (AID 1088).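 Also: binding of Prmt1 protein to compounds spotted on small-molecule microarray slides.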 The note with it: higher = more signal.
The nature of assay [12]: growth effects on S. cerevisiae YJM789 – YJM789 clinical isolate, OD600, 24 h, basal, primary screen (AID 1089).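 Also: growth of clinical yeast isolate S. cerevisiae YJM 789 seeded 1000 cells per well; test concentration not given here.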 The note with it: higher = more signal, called active from +8 up or from −8 down.
Assay [13] is described as follows: S. pombe growth modifiers, basal conditions – strain 972, OD600, 24 h, no modulator, primary screen (AID 1090).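 Also: basal condition with compound alone and no growth modifier present; test concentration not given here.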 The note with it: S. pombe 972 growth, higher = more signal, called active from +8 up or from −8 down.
Assay [14] can be described thus: budding yeast growth modifiers under rapamycin – strain BY4716, OD600, 96 h, primary screen (AID 1091). Also: test concentration not given here. The note with it: S. cerevisiae BY4716 + rapamycin, higher = more signal, called active from +8 up or from −8 down.
For assay [15], the target named is Torsin-1A-interacting protein 2 (Homo sapiens) (UniProt Q8NFQ8). Kind of assay: small molecules binding lysate-expressed LULL1 – cell lysate, human LULL1 lysate, 635/667 nm fluorescence, primary screen (AID 1092).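 Also: probe is lysate of COS7 cells overexpressing human LULL1; score merges per-feature 667 nm fluorescence with signal-to-noise.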 The note with it: small-molecule microarray, hLULL1 lysate binding, 635 nm fluorescence; higher = more signal.
The nature of assay [16]: optical density change of DRC41 E. coli – strain DRC41, OD650, 24 h, E. coli filamentation project, primary screen (AID 1093).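 Also: MC1000 strain lacking acrAB efflux and sulA so SOS filamentation is blocked; test concentration not given here.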 The note with it: E. coli DRC41 growth, higher = more signal, called active from +8 up or from −8 down.
A short description of assay [17]: probe aLefty2 binding to arrayed compounds – biochemical, biotinylated probe, 635/667 nm fluorescence, primary screen (AID 1094).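 Also: score merges spot fluorescence near 667 nm with spot signal-to-noise ratio.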 The note with it: small-molecule microarray, higher = more signal.
For assay [18], the system named is Noggin (protein binding on small-molecule microarray). Description: small molecules binding Noggin protein – biochemical, 635/667 nm fluorescence, primary screen (AID 1095).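 Also: score merges 667 nm feature fluorescence with signal to noise over triplicate slides.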 The note with it: 635 nm fluorescence, higher = more signal.
Assay [19] deals with Neurogenic locus notch homolog protein 3 (Homo sapiens) (UniProt Q9UM47). Description: small molecules binding NOTCH3 protein – biochemical, 635/667 nm fluorescence, primary screen (AID 1096). The note with it: small-molecule microarray, 635 nm fluorescence, higher = more signal.
Chain of Neurogenic locus notch homolog protein 3 (Homo sapiens) (Q9UM47 whole entry, looked up): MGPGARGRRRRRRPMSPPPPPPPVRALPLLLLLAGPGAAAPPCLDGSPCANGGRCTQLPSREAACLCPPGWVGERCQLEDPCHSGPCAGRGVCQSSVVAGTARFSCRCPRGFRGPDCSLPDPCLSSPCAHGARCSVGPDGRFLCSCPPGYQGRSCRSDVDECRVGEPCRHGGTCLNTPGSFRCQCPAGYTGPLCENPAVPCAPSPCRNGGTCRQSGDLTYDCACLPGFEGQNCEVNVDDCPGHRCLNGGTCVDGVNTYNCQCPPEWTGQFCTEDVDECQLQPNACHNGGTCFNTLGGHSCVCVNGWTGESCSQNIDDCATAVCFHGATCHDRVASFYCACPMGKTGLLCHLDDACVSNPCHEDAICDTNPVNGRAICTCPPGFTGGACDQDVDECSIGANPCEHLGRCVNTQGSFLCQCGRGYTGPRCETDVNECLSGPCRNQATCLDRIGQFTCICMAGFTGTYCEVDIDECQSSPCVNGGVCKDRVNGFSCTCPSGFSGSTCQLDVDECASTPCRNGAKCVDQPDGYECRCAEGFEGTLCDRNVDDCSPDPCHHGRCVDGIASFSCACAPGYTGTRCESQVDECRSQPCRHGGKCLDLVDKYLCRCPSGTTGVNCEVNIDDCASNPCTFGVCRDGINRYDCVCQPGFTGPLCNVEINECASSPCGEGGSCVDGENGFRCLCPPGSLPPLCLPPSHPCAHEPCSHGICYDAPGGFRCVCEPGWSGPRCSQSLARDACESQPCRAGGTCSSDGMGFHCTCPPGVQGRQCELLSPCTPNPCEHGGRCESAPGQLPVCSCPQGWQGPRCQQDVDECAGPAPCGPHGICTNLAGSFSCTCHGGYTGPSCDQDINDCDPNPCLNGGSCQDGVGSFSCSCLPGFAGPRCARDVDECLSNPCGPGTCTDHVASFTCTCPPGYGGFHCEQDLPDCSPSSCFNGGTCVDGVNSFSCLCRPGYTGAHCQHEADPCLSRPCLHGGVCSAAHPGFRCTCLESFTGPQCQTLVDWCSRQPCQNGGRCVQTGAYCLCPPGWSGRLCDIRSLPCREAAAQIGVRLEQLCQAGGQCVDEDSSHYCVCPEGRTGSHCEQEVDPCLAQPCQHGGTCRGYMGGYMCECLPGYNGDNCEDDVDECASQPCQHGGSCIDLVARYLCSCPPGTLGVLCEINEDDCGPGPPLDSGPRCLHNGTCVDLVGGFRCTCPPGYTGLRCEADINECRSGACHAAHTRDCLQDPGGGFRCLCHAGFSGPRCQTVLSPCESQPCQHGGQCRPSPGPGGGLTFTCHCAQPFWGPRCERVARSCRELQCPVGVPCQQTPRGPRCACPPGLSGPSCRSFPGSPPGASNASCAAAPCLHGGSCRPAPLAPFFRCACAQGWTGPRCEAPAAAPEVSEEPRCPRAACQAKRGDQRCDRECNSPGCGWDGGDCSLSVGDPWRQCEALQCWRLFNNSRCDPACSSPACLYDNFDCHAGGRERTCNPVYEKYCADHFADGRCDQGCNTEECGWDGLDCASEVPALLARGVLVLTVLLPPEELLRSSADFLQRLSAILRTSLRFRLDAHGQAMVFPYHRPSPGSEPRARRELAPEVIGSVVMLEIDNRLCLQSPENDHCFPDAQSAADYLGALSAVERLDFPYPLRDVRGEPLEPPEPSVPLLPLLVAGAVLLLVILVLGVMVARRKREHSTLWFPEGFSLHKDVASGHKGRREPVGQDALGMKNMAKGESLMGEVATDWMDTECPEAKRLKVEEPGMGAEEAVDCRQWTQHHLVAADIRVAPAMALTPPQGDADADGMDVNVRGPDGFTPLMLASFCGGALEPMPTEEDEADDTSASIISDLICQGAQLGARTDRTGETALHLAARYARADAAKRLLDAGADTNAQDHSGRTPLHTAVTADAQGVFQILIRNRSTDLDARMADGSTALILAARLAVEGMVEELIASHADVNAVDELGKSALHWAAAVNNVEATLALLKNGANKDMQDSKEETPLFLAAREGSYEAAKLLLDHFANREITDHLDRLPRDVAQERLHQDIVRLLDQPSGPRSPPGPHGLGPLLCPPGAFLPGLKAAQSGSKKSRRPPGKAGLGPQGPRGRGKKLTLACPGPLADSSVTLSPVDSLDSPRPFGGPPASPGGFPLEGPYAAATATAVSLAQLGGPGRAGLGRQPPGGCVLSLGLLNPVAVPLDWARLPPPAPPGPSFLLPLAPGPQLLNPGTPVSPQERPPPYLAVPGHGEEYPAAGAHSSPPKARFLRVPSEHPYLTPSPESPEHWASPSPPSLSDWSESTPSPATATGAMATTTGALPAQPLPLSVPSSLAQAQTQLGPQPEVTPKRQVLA
Assay [20] is described as follows: probe aEGFR binding to arrayed compounds – biochemical, biotinylated probe, 635/667 nm fluorescence, primary screen (AID 1097).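 Also: probe is a biotinylated anti-EGFR antibody binding compounds printed on slides; score combines fluorescence near 667 nm and signal to noise of each spot.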 The note with it: small-molecule microarray, higher = more signal.

Active and inactive are the calls of the source.

Chain of Neurogenic locus notch homolog protein 2 (Homo sapiens) (Q04721 whole entry, looked up, canonical isoform): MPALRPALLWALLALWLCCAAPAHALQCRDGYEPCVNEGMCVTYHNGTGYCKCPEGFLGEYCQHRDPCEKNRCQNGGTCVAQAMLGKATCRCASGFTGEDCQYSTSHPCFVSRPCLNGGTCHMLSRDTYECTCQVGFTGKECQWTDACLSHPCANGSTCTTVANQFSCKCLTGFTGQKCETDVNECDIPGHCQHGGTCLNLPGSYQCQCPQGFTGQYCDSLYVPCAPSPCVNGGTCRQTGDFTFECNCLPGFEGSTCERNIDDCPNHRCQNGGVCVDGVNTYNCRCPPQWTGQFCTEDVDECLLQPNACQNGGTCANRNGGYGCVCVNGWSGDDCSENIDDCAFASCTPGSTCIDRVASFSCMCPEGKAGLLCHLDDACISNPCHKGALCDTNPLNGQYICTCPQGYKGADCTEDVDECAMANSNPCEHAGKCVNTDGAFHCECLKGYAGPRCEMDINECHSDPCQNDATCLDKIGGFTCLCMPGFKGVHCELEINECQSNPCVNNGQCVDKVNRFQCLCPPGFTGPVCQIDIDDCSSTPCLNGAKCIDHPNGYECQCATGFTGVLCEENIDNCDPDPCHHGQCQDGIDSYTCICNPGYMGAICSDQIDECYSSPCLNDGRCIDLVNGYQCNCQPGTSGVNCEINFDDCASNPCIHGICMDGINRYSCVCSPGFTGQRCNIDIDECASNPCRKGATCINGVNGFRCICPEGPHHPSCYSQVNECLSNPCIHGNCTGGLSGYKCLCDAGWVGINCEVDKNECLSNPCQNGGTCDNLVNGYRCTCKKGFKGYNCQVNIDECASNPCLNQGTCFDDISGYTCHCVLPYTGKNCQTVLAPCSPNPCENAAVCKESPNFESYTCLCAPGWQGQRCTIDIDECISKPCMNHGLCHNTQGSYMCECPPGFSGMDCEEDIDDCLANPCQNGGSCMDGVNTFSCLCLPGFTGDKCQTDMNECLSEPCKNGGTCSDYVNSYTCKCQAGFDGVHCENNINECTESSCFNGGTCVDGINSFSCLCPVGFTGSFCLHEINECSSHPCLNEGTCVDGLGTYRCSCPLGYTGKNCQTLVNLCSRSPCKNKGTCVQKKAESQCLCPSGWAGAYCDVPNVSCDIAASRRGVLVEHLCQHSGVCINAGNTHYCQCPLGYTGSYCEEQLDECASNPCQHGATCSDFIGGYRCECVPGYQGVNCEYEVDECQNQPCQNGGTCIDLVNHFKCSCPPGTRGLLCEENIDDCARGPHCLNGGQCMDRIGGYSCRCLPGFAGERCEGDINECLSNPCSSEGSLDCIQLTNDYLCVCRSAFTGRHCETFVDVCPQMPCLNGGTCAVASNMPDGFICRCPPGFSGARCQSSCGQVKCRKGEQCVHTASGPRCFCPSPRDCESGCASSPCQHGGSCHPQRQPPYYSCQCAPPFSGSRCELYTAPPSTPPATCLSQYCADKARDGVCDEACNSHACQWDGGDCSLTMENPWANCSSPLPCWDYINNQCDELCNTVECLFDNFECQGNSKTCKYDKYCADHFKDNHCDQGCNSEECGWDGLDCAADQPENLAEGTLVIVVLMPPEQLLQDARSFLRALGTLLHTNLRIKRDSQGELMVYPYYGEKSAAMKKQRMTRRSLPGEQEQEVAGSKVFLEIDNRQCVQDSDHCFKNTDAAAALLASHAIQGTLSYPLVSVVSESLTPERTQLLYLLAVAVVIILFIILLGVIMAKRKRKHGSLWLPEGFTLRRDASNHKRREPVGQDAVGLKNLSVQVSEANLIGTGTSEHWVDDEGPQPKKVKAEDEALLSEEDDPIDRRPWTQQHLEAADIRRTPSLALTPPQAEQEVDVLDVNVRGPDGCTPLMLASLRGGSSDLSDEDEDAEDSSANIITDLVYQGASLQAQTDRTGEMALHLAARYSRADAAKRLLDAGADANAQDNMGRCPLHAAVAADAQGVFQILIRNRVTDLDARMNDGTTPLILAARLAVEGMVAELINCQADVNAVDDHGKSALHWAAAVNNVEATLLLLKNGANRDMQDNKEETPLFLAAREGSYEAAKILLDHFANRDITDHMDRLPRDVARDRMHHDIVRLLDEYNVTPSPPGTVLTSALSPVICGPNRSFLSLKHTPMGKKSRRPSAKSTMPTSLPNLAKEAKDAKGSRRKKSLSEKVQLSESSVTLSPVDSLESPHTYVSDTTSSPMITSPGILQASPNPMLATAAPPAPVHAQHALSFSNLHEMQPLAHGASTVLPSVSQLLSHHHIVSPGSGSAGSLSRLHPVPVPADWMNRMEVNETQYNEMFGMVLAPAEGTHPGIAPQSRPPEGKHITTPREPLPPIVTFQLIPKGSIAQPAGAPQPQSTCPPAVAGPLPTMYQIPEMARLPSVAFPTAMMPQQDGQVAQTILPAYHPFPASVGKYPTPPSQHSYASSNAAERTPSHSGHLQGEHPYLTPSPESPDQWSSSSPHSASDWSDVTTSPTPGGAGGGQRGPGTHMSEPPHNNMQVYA

For the molecule `C=C[C@H](OC)[C@@H](OC(=O)Nc1ccc(SC)cc1)c1ccc(OCCO)cc1`, the composite z-score in assay [1] is 0.0168; in [2] it was 0.594; in assay [3], -0.0307; in assay [4], 0.778; in [5] it was -0.21; in [6], 0.121. The composite z-score in assay [7] is 1.41; in assay [9], -0.0503; in [10], -0.249; in assay [11], 1.15; in assay [15], 2.67; in assay [17], -0.0478. Besides, the composite z-score is -0.555 in assay [18], -0.179 in assay [19] and 0.507 in assay [20]. The z-score is 5.3 (inactive) in assay [8]; 0.458 (inactive) in assay [12]; -0.339 (inactive) in [13]; 0.513 (inactive) in assay [14]; 1.15 (inactive) in assay [16].

For `COCCCNC(=O)[C@@]1(C)c2ccccc2C(=O)N(Cc2ccccc2)[C@H]1c1ccc(CO)cc1`, the composite z-score in assay [1] is 0.235; in [2], 0.0748; in assay [3], -0.173; in assay [4] it was -0.979; in [5], -1.19; in assay [6], 1.88. The composite z-score is 1.5 in [7]; -0.353 in assay [9]; -0.147 in assay [10]; 1.46 in assay [11]; 3.43 in [15]; -0.11 in assay [17]. For the same molecule, the composite z-score was -0.694 in assay [18], 0.0118 in assay [19] and -0.168 in assay [20]. The z-score in assay [8] is -1.24 (inactive); in assay [12] it was -0.21 (inactive); in assay [13] it was -1.31 (inactive); in assay [14], -0.0048 (inactive); in assay [16], -0.336 (inactive).

In the case of `NC(=O)[C@]1(Cc2ccccc2)N=C(c2ccc(OCCCO)cc2)O[C@@H]1c1ccccc1`, the composite z-score was 0.207 in assay [1]; -0.911 in assay [2]; 0.0121 in assay [3]; 0.161 in assay [4]; 1.15 in [5]; 1.59 in assay [6]. Moreover, the composite z-score is 1.12 in assay [7]; 0.503 in [9]; -0.214 in [10]; 0.588 in assay [11]; 3.54 in assay [15]; 0.0781 in [17]. Moreover, the composite z-score in [18] was -0.165; in assay [19] it was 0.658; in [20] it was 0.0182. Besides, the z-score is -0.573 (inactive) in assay [8]; -0.94 (inactive) in assay [12]; -1.17 (inactive) in [13]; -0.314 (inactive) in assay [14]; -0.351 (inactive) in assay [16].

Consider `CN(C)CCCCCCNC(=O)[C@@H]1C[C@@H]2C(=O)N[C@@H](Cc3ccccc3)C(=O)N2[C@@H]1c1cccc(OCCO)c1`, for which the composite z-score in [1] is 0.0797; in assay [2], 1.42; in [3], -0.0605; in assay [4] it was 0.215; in assay [5], 0.0438; in assay [6] it was 1.42. Besides, the composite z-score in [7] was 1.33; in [9], 0.258; in assay [10], 0.241; in [11] it was 1.55; in assay [15] it was 2.67; in [17] it was 0.0498. Further, the figures for the composite z-score in assay [18], in [19] and in assay [20] were 1.05, 1.13 and -0.0492, respectively. Besides, the z-score in assay [8] is 3.59 (inactive); in [12] it was -1.49 (inactive); in assay [13], -1.07 (inactive); in assay [14], -0.567 (inactive); in [16], 0.698 (inactive).

For the molecule `CCOC(=O)N1C(c2ccc(OCCCO)cc2)=NC(C(=O)OC)N1C(=O)OCC` (stereo not given), the composite z-score in assay [1] is -0.243; in [2] it was 0.0754; in assay [3], 0.0794; in assay [4], 0.683; in assay [5], 1.17; in assay [6], 1.39. Further, the composite z-score in assay [7] is 1.14; in assay [9] it was 0.424; in [10], -0.347; in [11] it was 1.54; in assay [15], 3.21; in assay [17] it was 0.174. Also, the composite z-score in [18] is 1.42; in assay [19], 1.09; in assay [20], -0.0325. Besides, the z-score in [8] is 1.37 (inactive); in assay [12], -0.925 (inactive); in assay [13], -0.265 (inactive); in assay [14], -1.32 (inactive); in [16], 1.2 (inactive).

The record behind these values is PubChem BioAssay.
